HT1080 IDH1KD tx – qHTS for induction of synthetic lethality in tumor cells producing 2HG: qHTS for the HT-1080-IDH1KD cell line; AID 686971, 2013; Potency, µM (titrated, usually from 46.1 µM), for the others: at the highest dose activity, negative = toxicity, hits mostly cytotoxic; actives 2% (n = 360,000); HT-1080 IDH1 knockdown viability, ATP luminescence, 48 h;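 further: potency means the concentration at half of the fitted maximal effect; 0% = DMSO wells and -100% = cell-free medium wells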
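IDH1KD HT-1080 cells, 750/well, RPMI + 5% FBS; compound pinned after 2 h settling; 48 h, 37 °C; CellTiter-Glo luminescence; % activity normalised to DMSO and no-cell wells; curves fitted, classed by r2 and efficacy.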
HT1080-NT tox – qHTS for induction of synthetic lethality in tumor cells producing 2HG: qHTS for the HT-1080-NT fibrosarcoma cell line; HT-1080-NT fibrosarcoma viability, CellTiter-Glo ATP luminescence, 48 h; Potency, µM (highest dose often 46.1 µM), for the others: top-dose activity, negative = less viability, most hits filed as cytotoxic; actives 1.6% (n = 360,000);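 further: NT is the 2HG producing partner of a matched IDH1 knockdown line; potency means the concentration at half of the fitted maximal effect; 0% = DMSO-treated cells and -100% = media-only wells without cells; nearly all actives have a fitted effect of over 55% in size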
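750 cells/well, RPMI + 5% FBS; 2 h settle, compound pin-transfer, 48 h at 37 degrees C. CellTiter-Glo 10 min RT, luminescence. Normalized to DMSO and media-only wells.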
IL1B secr inh – qHTS for Inhibitors of Inflammasome Signaling: IL-1-beta AlphaLISA Primary Screen. THP-1 LPS/ATP IL-1B secretion, AlphaLISA, 16 h; stronger effect = lower value. activity change, % at 57.5 µM. actives 4.7% (n = 360,000). AID 743279, 2014; in the data active means activity change below about -50%; inconclusive means mostly about -30% to -49%
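Secreted IL-1B measured by AlphaLISA bead assay after 16 h compound exposure of THP-1 cells; compounds (final up to 57.5 uM) added 1 h before LPS (250 ng/mL) and ATP (1.25 mM) stimulation; lower signal means less secretion.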
DT40 TDP1 CPT – qHTS for Inhibitors of human tyrosyl-DNA phosphodiesterase 1 (TDP1): qHTS in cells in presence of CPT. chicken DT40 Tdp1-/-;hTDP1 cells + 20 nM CPT, ATP luminescence, 48 h. actives 12% (n = 420,000). AID 686979, 2013. Potency, µM (series often up to 46.2 µM), inactives show top-dose activity change, negative = growth inhibition, actives largely listed as inhibitors; further: potency means the concentration at half of the fitted maximal effect; nearly all actives have a fitted effect of over 55% in size
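Chicken DT40 Tdp1-/- cells stably complemented with human TDP1 were seeded at 400 cells/well in medium containing 20 nM camptothecin, exposed to pin-transferred compounds, and grown at 37 °C for at least 48 hr. Viability was read as ATP luminescence.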
TDP1 cell noCPT – qHTS for Inhibitors of human tyrosyl-DNA phosphodiesterase 1 (TDP1): qHTS in cells in absence of CPT; DT40 Tdp1-/- hTDP1 cells, no CPT, ATP luminescence, 48 h; Potency, µM (highest dose often 46.2 µM), for the others: at the top dose activity change, negative = growth inhibition, usual class: inhibitors; actives 15% (n = 420,000); AID 686978, 2013; further: potency means the concentration at half of the fitted maximal effect; nearly all actives have a fitted effect of over 55% in size
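Compound effects on proliferation are scored in DT40 Tdp1-/-;hTDP1 cells in the absence of CPT. ATP levels (CellTiter-Glo luminescence) are recorded after a ≥48 hr, 37 °C incubation.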
* = called active by the depositor; ? = inconclusive; . = not tested or not shown; [ ] = another dose, or the depositor's remark. An excerpt weighted towards active compounds, which were near 19% of everything screened. Unless noted, the call rests on the fitted dose curve; in most records, active means well fitted curve in the direction sought with a large enough effect; inconclusive means small, poorly fitted or top-dose-only effect, or another doubt; inactive means no such curve, though single readings can be large; an effect the other way counts as inactive or inconclusive. Unless noted, on the % scale 0 is the no-effect control and ±100 the full control effect.

SMILES	HT1080 IDH1KD tx	HT1080-NT tox	IL1B secr inh	DT40 TDP1 CPT	TDP1 cell noCPT
CC12CCC(C(=O)OC3CCCCC3)(OC1=O)C2(C)C (stereo not given)	0%	-1%	21	-3%	21%
Cc1cc(O)c2c(c1)CC1C3CCC4CC(=O)CCC4(C)C3CC(=O)C21C (stereo not given)	0%	-2%	35	18µM*	12µM*
COc1ccc2c(c1)c1c(c(=O)n(Cc3ccccc3)c(=O)n1CC(=O)Nc1cc(C)cc(C)c1)n2C	.	.	.	?	-25%
CS(=O)(=O)N1CCN(c2ccc(NC(=O)c3cc4ccccc4o3)cc2)CC1	9%	3%	7	-26%	5%
Fc1ccc(Nc2nc(SCc3cccc(F)c3)nc3ccccc23)cc1	.	.	.	15µM*	16µM*
COCCCn1c(SCC(=O)NC(C)C)nnc1-c1ccccc1	-3%	1%	-6	?	23µM*
NC(=O)Cc1ccc(Nc2nnc(-c3ccccc3)c3ccccc23)cc1	17%	17%	-15	7%	0%
CCOC(=O)c1ccccc1NC(=O)c1ccc2nc[nH]c2c1	2%	2%	4	-5%	-14%
O=C(CCC(=O)CCN1CCCCC1)CCN1CCCCC1	-7%	-5%	-16	13µM*	21µM*
CCc1cc2c(=O)c(-c3cscn3)coc2c(CN(C)C)c1O	-17%	-21%	11	1.5µM*	2.3µM*
O=C(Oc1c(CN2CCOCC2)cc(Cl)c2cccnc12)c1ccc(F)cc1	?	?	36	4.6µM*	5.2µM*
CCC(C)c1ccc2oc(-c3ccc(NC(=O)Cn4cnc5c(=O)n(C)c(=O)n(C)c54)cc3)nc2c1 (stereo not given)	0%	10%	30	21µM*	15µM*
COc1ccc(CNc2nc3ccccc3n2Cc2ccccc2)cc1OC	-26%	0%	?	?	18µM*
Cc1cc(=O)[nH]c(SCC(=O)Nc2cccc(S(=O)(=O)N3CCOCC3)c2)n1	4%	2%	-10	7%	13%
CCOc1ccc(NC(=O)CN(C)C(=O)c2cccc3ccccc23)cc1OCC	1%	-2%	-2	-2%	?
Cc1ccccc1Cn1c2ccccc2c2cnn(CC(=O)NCCc3ccc(Cl)cc3)c(=O)c21	.	.	.	?	18µM*
Clc1ccc2c(c1)-c1nnc(Br)n1-c1ccccc1S2	-20%	-27%	-55*	?	?
Cc1occc1-c1nnc(SCC(=O)Nc2nccs2)n1CCc1ccccc1	-4%	-19%	-12	15µM*	18µM*
O=C(NCc1cccnc1)/C(=C/c1ccc(Cl)cc1)NC(=O)c1ccccc1	9%	0%	-4	23µM*	-24%
COc1ccc2[nH]c(=O)c(-c3nnn(-c4ccc(F)cc4)n3)cc2c1	-1%	2%	13	4.6µM*	16µM*
Cc1ccc(NC(=O)CSc2nc(=O)n(CCN(C)C)c3c2CCCC3)cc1Cl	?	-18%	-87*	?	?
Cc1ccc2c(CN3CCN(C(=O)c4ccc(F)cc4)CC3)cc(=O)oc2c1	.	.	.	18µM*	-61%
CC(C)C1OC(c2cccc(NC(=O)c3cccs3)c2)OCC1(C)C (stereo not given)	?	?	-75*	?	23µM*
Nc1ncnc2[nH]c(=O)[nH]c12	.	.	.	-7%	17%
O=C1CCCCCN1C(=O)c1cccc(C(=O)N2CCCCCC2=O)c1	8%	12%	23	-3%	5%
SMILES	HT1080 IDH1KD tx	HT1080-NT tox	IL1B secr inh	DT40 TDP1 CPT	TDP1 cell noCPT
COCCOC(=O)C(C#N)c1nc2ccccc2nc1N1CCN(Cc2ccccc2)CC1 (stereo not given)	-1%	-2%	-8	23µM*	16µM*
NC(Cc1ccc(C(F)(F)F)cc1)c1csc(Nc2ccc(C(=O)NCCCO)cn2)n1 (stereo not given)	?	?	-23	?	16µM*
O=C(NCc1ccc2c(c1)OCO2)c1cc(-c2ccccc2)nn1CC1CC(c2cccnc2)=NO1 (stereo not given)	3%	4%	-1	-22%	-16%
Clc1ccc2c(NNc3ccccc3Cl)ccnc2c1	3%	10%	1	?	?
COc1cc(C2Nc3cccc4cccc(c34)N2)ccc1O	-17%	-16%	-83*	?	?
CN1CCN(C(=O)CN(C)S(=O)(=O)c2ccc3ccccc3c2)CC1	0%	7%	-7	18%	-25%
Cc1cc(C)c(NC(=O)c2cc(CN3CCOCC3)on2)c(C)c1	.	.	.	-2%	0%
O=S(=O)(c1ccc(Cl)c(NC(=S)N/N=C/c2ccc(O)cc2)c1)N1CCOCC1	-15%	-21%	-20	4.1µM*	4.6µM*
CCCS(=O)(=O)NC(=O)C1(C)CCN(C(=O)c2ccc(SC(F)(F)F)cc2)C1 (stereo not given)	2%	23%	11	1%	-3%
CC(=O)c1ccc(NC(=O)CSc2nc3[nH]c(=O)cc(O)c3s2)cc1	-1%	-6%	-3	?	?
CCOc1ccc(CNC(=O)c2cnc3sc(N4CCC(C)CC4)nn3c2=O)cc1OC	.	.	.	?	1%
CC(C)(S)C(=O)N[C@@H](CS)C(=O)O	.	.	.	-5%	3%
CCN1CCN(C(c2cccc(Cl)c2)c2c(O)cc(C)n(CCOC)c2=O)CC1 (stereo not given)	.	.	.	5%	-9%
O=C(/C=C/c1ccc(-c2ccc(F)cc2)o1)N1CCCC1	-8%	-14%	-75*	?	21µM*
O=C(CN1C(=O)COc2ccc(S(=O)(=O)N3CCCCCC3)cc21)Nc1cccc(Cl)c1	.	.	.	?	21µM*
COc1ccccc1/C=N/NC(=O)c1ccc(-c2ccccc2)cc1	-18%	-27%	27	21µM*	?

Screening results: PubChem BioAssay, National Center for Advancing Translational Sciences (NCATS)
